Where “and” joins values, the source holds several entries; their conditions need not be identical. Equal entries are not always repeated. Results filed as inconclusive are left out. Unmarked numbers belong to inactive results. Calls of active or inactive are those of the source. Calls follow the shape of the dose curve; as a rule, active = well fitted inhibition curve with a large enough effect; inconclusive = small, poorly fitted or top-dose-only effect; inactive = flat fitted curve, though single readings scatter.
How the values were obtained:
CRL-7250 = normal cell line; experiment: Cytotoxic Profiling of Annotated Libraries Using Quantitative High-Throughput Screening (AID 1296008); conditions: Five cell lines viability, CellTiter-Glo ATP luminescence, 48-72 h; max response: hits give low values; as to max response: % is scaled to controls: 0 for no effect and ±100 for the full control effect
Outline: (§1)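 Compounds were pin-transferred onto cells and incubated 48 or 72 hr at 37 degree Celsius, 95% humidity. CellTiter-Glo was added, plates sat 10 min at room temperature, then ATP-coupled luminescence was imaged as the viability read-out.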

HaCat [1] = experiment: as above; conditions: Five cell lines viability, CellTiter-Glo ATP luminescence, 48-72 h; max response: hits give low values
Outline: as §1

KB-3-1 = experiment: as above; conditions: Five cell lines viability, CellTiter-Glo ATP luminescence, 48-72 h; max response: hits give low values
Outline: as §1

MCC-13 = experiment: qHTS assay to identify novel small-molecules to repurpose for Merkel cell carcinoma treatment (AID 1296009); conditions: MCC and control cell lines, CellTiter-Glo viability, 72 h; series mostly up to 46 µM
Outline: (§2)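 Cells exposed to NPC (8-point) and MIPE (11-point) compound dilutions for 72 hr at 37 degree celsius; viability read by CellTiter-Glo luminescence, normalized to no-cell and DMSO in-plate controls.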

MCC-26 = experiment: as above; conditions: MCC and control cell lines, CellTiter-Glo viability, 72 h; series mostly up to 46 µM
Outline: as §2

NIH3T3 = experiment: Cytotoxic Profiling of Annotated Libraries Using Quantitative High-Throughput Screening (AID 1296008); conditions: Five cell lines viability, CellTiter-Glo ATP luminescence, 48-72 h; max response: hits give low values; as to max response: % is scaled to controls: 0 for no effect and ±100 for the full control effect
Outline: as §1

HACAT [2] = experiment: qHTS assay to identify novel small-molecules to repurpose for Merkel cell carcinoma treatment (AID 1296009); conditions: MCC and control cell lines, CellTiter-Glo viability, 72 h; at 44.8 µM (top of the series) unless noted
Outline: as §2

P93_24 = experiment: qHTS profiling for inhibitors of Plasmodium falciparum proliferation (AID 504749); conditions: P. falciparum in erythrocytes, SYBR Green DNA, 72 h; series mostly up to 28.7 µM
Outline: (§3)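 P. falciparum-infected erythrocytes (0.3% parasitemia, 2.5% hematocrit final) were exposed to compounds for 72 h at 37 C in 5% CO2, then lysed with SYBR Green buffer overnight at room temperature; parasite DNA fluorescence was normalized to artemisinin and DMSO controls.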

P94_40 = experiment: as above; conditions: P. falciparum in erythrocytes, SYBR Green DNA, 72 h; series mostly up to 28.7 µM
Outline: as §3

PAD = experiment: as above; conditions: P. falciparum in erythrocytes, SYBR Green DNA, 72 h; series mostly up to 28.7 µM
Outline: as §3

PC15 = experiment: as above; conditions: P. falciparum in erythrocytes, SYBR Green DNA, 72 h; series mostly up to 28.7 µM
Outline: as §3

PC26 = experiment: as above; conditions: P. falciparum in erythrocytes, SYBR Green DNA, 72 h; series mostly up to 28.7 µM
Outline: as §3

PC49 = experiment: as above; conditions: P. falciparum in erythrocytes, SYBR Green DNA, 72 h; series mostly up to 28.7 µM
Outline: as §3

SC27B = experiment: as above; conditions: P. falciparum in erythrocytes, SYBR Green DNA, 72 h; series mostly up to 28.7 µM
Outline: as §3

TAB109 = experiment: as above; conditions: P. falciparum in erythrocytes, SYBR Green DNA, 72 h; series mostly up to 28.7 µM
Outline: as §3

TAB113 = experiment: as above; conditions: P. falciparum in erythrocytes, SYBR Green DNA, 72 h; series mostly up to 28.7 µM
Outline: as §3

TAB165 = experiment: as above; conditions: P. falciparum in erythrocytes, SYBR Green DNA, 72 h; series mostly up to 28.7 µM
Outline: as §3

W2 = experiment: as above; conditions: P. falciparum in erythrocytes, SYBR Green DNA, 72 h; series mostly up to 28.7 µM
Outline: as §3

HEK293T = experiment: qHTS assay to identify novel small-molecules to repurpose for Merkel cell carcinoma treatment (AID 1296009); conditions: MCC and control cell lines, CellTiter-Glo viability, 72 h; series mostly up to 44.8 µM
Outline: as §2
Also: nearly all actives have a fitted effect of over 60% in size.
Potency is read from the fitted curve at half-maximal effect.

CCOc1cc2ncc(C#N)c(Nc3ccc(OCc4ccccn4)c(Cl)c3)c2cc1NC(=O)C=CCN(C)C
Potency (CRL-7250): 1050 nM (active)
Potency (HaCat [1]): 0.0053 µM (active)
max response (KB-3-1): -18.5%
Potency (MCC-13): inactive
Potency (MCC-26): inactive

N#CC(=C(O)c1ccc(Cl)cc1Cl)c1nc2cc(Cl)ccc2c(=O)[nH]1
max response (CRL-7250): -6.32%
max response (HaCat [1]): 4.62%
max response (KB-3-1): 3.32%
max response (NIH3T3): 1.52%
Potency (MCC-13): inactive
Potency (MCC-26): inactive

C=CC(=O)Nc1ccc2ncnc(Nc3ccc(OCc4cccc(F)c4)c(Cl)c3)c2c1
Potency (CRL-7250): 14600 nM (active)
Potency (HaCat [1]): 1.87 µM (active) and 580 nM (active)
Potency (KB-3-1): 9350 nM (active)
Potency (MCC-13): 3720 nM (active)

CCc1cc(C(C)=NOCc2ccc(C3CCCCC3)c(C(F)(F)F)c2)ccc1CN1CC(C(=O)O)C1
max response (CRL-7250): 2.27%
outcome (HaCat [1]): inactive
outcome (KB-3-1): inactive
max response (NIH3T3): -5.84%
outcome (HACAT [2]): inactive
Potency (MCC-13): inactive
Potency (MCC-26): inactive

O=C(C=CC=Cc1ccc2c(c1)OCO2)N1CCCCC1
max response (CRL-7250): -3.96%
max response (HaCat [1]): -2.24%
max response (KB-3-1): -6.15%
outcome (NIH3T3): inactive
Potency (MCC-13): inactive
Potency (MCC-26): inactive

O=c1ccn([C@@H]2O[C@H](CO)[C@H](O)[C@@H]2F)c(=O)[nH]1
max response (CRL-7250): -4.58%
max response (HaCat [1]): 4.18%
max response (KB-3-1): 5.55%
max response (NIH3T3): 2.94%
Potency (MCC-13): inactive
Potency (MCC-26): inactive

CC(C)OC(=O)[C@H](C)N[P@](=O)(OC[C@H]1O[C@@H](n2ccc(=O)[nH]c2=O)[C@](C)(F)[C@H]1O)Oc1ccccc1
max response (CRL-7250): -5.93%
max response (HaCat [1]): -9.66%
max response (KB-3-1): 1.17%
max response (NIH3T3): -9.86%
Potency (MCC-13): inactive
Potency (MCC-26): inactive

O=C1CSC(=O)N1C(CCc1ccncc1)COc1ccc(-c2cccc([N+](=O)[O-])c2)cc1 (stereo not given)
max response (CRL-7250): -33.8%
max response (HaCat [1]): -30.8%
max response (KB-3-1): -6.99%
max response (NIH3T3): -3.92%
Potency (MCC-13): inactive
Potency (MCC-26): inactive

CC(=O)OCC(=O)[C@@]12N=C(C)O[C@H]1C[C@H]1[C@@H]3CCC4=CC(=O)C=C[C@]4(C)[C@@H]3[C@@H](O)C[C@@]12C
max response (CRL-7250): 0.387%
max response (HaCat [1]): -2.39%
max response (KB-3-1): 7.6%
max response (NIH3T3): -3.36%
Potency (MCC-13): inactive
Potency (MCC-26): inactive

O=C1c2cccc(O)c2C(=O)c2c(O)cc(CO)cc21
max response (CRL-7250): -9.37%
max response (HaCat [1]): -18.1%
max response (KB-3-1): -6.13%
max response (NIH3T3): -5.61%
Potency (MCC-13): inactive
Potency (MCC-26): inactive

CNC(=O)Nc1ccc(-c2nc(N3CC4CCC(C3)O4)c3cnn(C4CCC5(CC4)OCCO5)c3n2)cc1
Potency (CRL-7250): 4.7 nM (active)
max response (HaCat [1]): -19.6%
Potency (NIH3T3): 52.6 nM (active)

C[C@@]12C[C@@]3(O)O[C@@H](O1)[C@]1(COC(=O)c4ccccc4)[C@@H]3C[C@@]12O[C@@H]1O[C@H](CO)[C@@H](O)[C@H](O)[C@@H]1O
max response (CRL-7250): 4.21%
outcome (HaCat [1]): inactive
outcome (KB-3-1): inactive
outcome (NIH3T3): inactive
outcome (HACAT [2]): inactive
Potency (MCC-13): inactive
Potency (MCC-26): inactive

CS(=O)(=O)N1CCc2c(-c3cnc(N)nc3)nc(N3CCOCC3)nc21
Potency (CRL-7250): 935 nM (active)
Potency (HaCat [1]): 1.16 µM (active)
Potency (KB-3-1): 4610 nM (active)
Potency (NIH3T3): 743 nM (active) and 1.84 µM (active)
Potency (MCC-13): inactive

COc1ccc2c(c1OC)C(=O)OC2[C@H]1c2c(cc3c(c2OC)OCO3)CCN1C (stereo not given in full)
Potency (P93_24): inactive
Potency (P94_40): inactive
Potency (PAD): inactive
Potency (PC15): inactive
Potency (PC26): inactive
Potency (PC49): inactive
Potency (SC27B): inactive
Potency (TAB109): inactive
Potency (TAB113): inactive
Potency (TAB165): inactive
Potency (W2): inactive
Potency (CRL-7250): 833 nM (active)
Potency (HaCat [1]): 10.5 µM (active)
Potency (KB-3-1): 118 nM (active)
Potency (NIH3T3): 1050 nM (active)
Potency (MCC-13): 2960 nM (active)

COc1cc(O)c2c(c1)C1OC1C[C@H](O)[C@H](O)C(=O)C=CC[C@H](C)OC2=O (stereo not given in full)
Potency (CRL-7250): 26400 nM (active)
Potency (HaCat [1]): 23.5 µM (active)
Potency (NIH3T3): 16600 nM (active)

Cc1ccccc1C(=O)Nc1ccc(C(=O)N2CCCC(O)c3cc(Cl)ccc32)c(C)c1 (stereo not given)
max response (CRL-7250): -23.5%
max response (HaCat [1]): 1.52%
outcome (KB-3-1): inactive
max response (NIH3T3): -21%
Potency (MCC-13): inactive
Potency (MCC-26): inactive

Cc1cn([C@@H]2O[C@H](CO)[C@@H](O)[C@H]2F)c(=O)[nH]c1=O
max response (CRL-7250): -5.97%
max response (HaCat [1]): -13.3%
outcome (KB-3-1): inactive
outcome (NIH3T3): inactive
Potency (MCC-13): inactive
Potency (MCC-26): inactive

CCn1c(=O)c2c(nc(C=Cc3ccc(OC)c(OC)c3)n2C)n(CC)c1=O
max response (CRL-7250): -2.94%
max response (HaCat [1]): -8.26%
max response (KB-3-1): 9.4%
outcome (NIH3T3): inactive
Potency (MCC-13): inactive
Potency (MCC-26): inactive

COc1cccc2c1C(=O)c1c(O)c3c(c(O)c1C2=O)C[C@@](O)(C(=O)CO)C[C@@H]3O[C@H]1C[C@H](N)[C@H](OC2CCCCO2)[C@H](C)O1 (stereo not given in full)
Potency (P93_24): 2240 nM (active)
Potency (P94_40): 2510 nM (active)
Potency (PAD): 2240 nM (active)
Potency (PC15): 10000 nM (active)
Potency (PC26): 7570 nM (active)
Potency (PC49): 4470 nM (active)
Potency (SC27B): 2820 nM (active)
Potency (TAB109): 2510 nM (active)
Potency (TAB113): 3550 nM (active)
Potency (TAB165): 2240 nM (active)
Potency (W2): 601 nM (active)

OCCNC1CCCc2c1[nH]c1ccc(-c3ccccc3)cc21 (stereo not given)
outcome (HACAT [2]): inactive

Cc1cncc2cccc(S(=O)(=O)N3CCCN(C(=O)CN)C[C@@H]3C)c12
Potency (HEK293T): inactive

O=S(=O)(O)CCSSCCS(=O)(=O)O
Potency (HEK293T): inactive

C[N+](C)([O-])CCNc1ccc(NCC[N+](C)(C)[O-])c2c1C(=O)c1c(O)ccc(O)c1C2=O
max response (HaCat [1]): -8.98%
Potency (NIH3T3): 93.5 nM (active)
Potency (MCC-26): inactive

CC(C)(C)c1nc2c3cc[nH]c(=O)c3c3cc(F)ccc3c2[nH]1
Potency (HaCat [1]): 6.62 µM (active)
max response (KB-3-1): -11.6%
Potency (MCC-26): inactive
